# Experimental data as given in PubChem BioAssay (NCI).
# Several values for one entry are separate records, joined by “and”; a condition that tells them apart may be missing. Identical values can stand only once. This is part of a sample that, as a whole, favours compounds with a hit. Of some 83,000 tested, about 20% had one in any assay.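 Single-concentration screen, 48 h exposure, 96-well plates. Endpoint: percent growth. Below 10 = active.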 Activity calls are given as the source filed them.
# Columns and labels:
# Assay in all cases: NCI-60 one-dose screen, 48 h (100 = growth as untreated, 0 = no growth, -100 = all killed)
# Details in all cases: 10 µM unless noted
# HCT-15 colon = system: HCT-15 colon
# HT29 colon = system: HT29 colon
# SNB-75 CNS = system: SNB-75 CNS
# SNB-19 CNS = system: SNB-19 CNS
# U251 CNS = system: U251 CNS
# SK-MEL-5 melanoma = system: SK-MEL-5 melanoma
# UACC-62 melanoma = system: UACC-62 melanoma
# LOX IMVI melanoma = system: LOX IMVI melanoma
# SK-MEL-28 melanoma = system: SK-MEL-28 melanoma
# SK-MEL-2 melanoma = system: SK-MEL-2 melanoma
# EKVX NSCLC = system: EKVX NSCLC
# SN12C renal = system: SN12C renal
# UO-31 renal = system: UO-31 renal
# TK-10 renal = system: TK-10 renal
# ACHN renal = system: ACHN renal
# CAKI-1 renal = system: CAKI-1 renal
# A498 renal = system: A498 renal
# MOLT-4 leukemia = system: MOLT-4 leukemia
# PC-3 prostate = system: PC-3 prostate
# CCRF-CEM leukemia = system: CCRF-CEM leukemia
Structure (SMILES),growth (HCT-15 colon),growth (HT29 colon),growth (SNB-75 CNS),growth (SNB-19 CNS),growth (U251 CNS),growth (SK-MEL-5 melanoma),growth (UACC-62 melanoma),growth (LOX IMVI melanoma),growth (SK-MEL-28 melanoma),growth (SK-MEL-2 melanoma),growth (EKVX NSCLC),growth (SN12C renal),growth (UO-31 renal),growth (TK-10 renal),growth (ACHN renal),growth (CAKI-1 renal),growth (A498 renal),growth (MOLT-4 leukemia),growth (PC-3 prostate),growth (CCRF-CEM leukemia)
CC(O)Cn1cnc2c1c(=O)n(C)c(=O)n2C (stereo unspecified),96.4% (inactive),109% (inactive),83.5% (inactive),104% (inactive),81.8% (inactive),101% (inactive),100% (inactive),87.1% (inactive),103% (inactive),98.7% (inactive),100% (inactive),98.4% (inactive),88.7% (inactive),135% (inactive),98% (inactive),99.4% (inactive),110% (inactive),98.3% (inactive),–,–
Cc1ccc(S(=O)(=O)NCN2C(=O)c3ccccc3C2=O)cc1,99.3% (inactive),104% (inactive),96.9% (inactive),111% (inactive),103% (inactive),112% (inactive),111% (inactive),109% (inactive),–,106% (inactive),119% (inactive),98% (inactive),92.3% (inactive),108% (inactive),108% (inactive),95.1% (inactive),111% (inactive),93.6% (inactive),102% (inactive),91% (inactive)
CC(=O)Nc1cccc2c1CCCC2,92.8% (inactive) and 96.5% (inactive),92.8% (inactive) and 85.6% (inactive),85.4% (inactive) and 101% (inactive),103% (inactive) and 104% (inactive),97.7% (inactive) and 95.7% (inactive),100% (inactive),–,97.1% (inactive) and 93.6% (inactive),104% (inactive) and 107% (inactive),82.6% (inactive) and 75% (inactive),96.6% (inactive) and 94.7% (inactive),103% (inactive) and 100% (inactive),88.2% (inactive) and 91% (inactive),85.6% (inactive) and 83.7% (inactive),102% (inactive) and 110% (inactive),95.1% (inactive),–,104% (inactive) and 102% (inactive),87.8% (inactive) and 90.2% (inactive),82.6% (inactive) and 100% (inactive)
CCN(CC)CCCC(C)Nc1ccnc2cc(Oc3ccccc3)ccc12 (stereo unspecified),52.7% (inactive) and 54.5% (inactive),30.1% (inactive),62.9% (inactive) and 99.8% (inactive),83.5% (inactive) and 94.5% (inactive),56.5% (inactive) and 60.4% (inactive),-87.1% (active) and 79.6% (inactive),60.9% (inactive) and 92.8% (inactive),22.2% (inactive) and 39.3% (inactive),–,115% (inactive),83.7% (inactive) and 74.9% (inactive),–,49.2% (inactive) and 50.6% (inactive),91.3% (inactive),73.6% (inactive) and 80.6% (inactive),68.8% (inactive),59.1% (inactive) and 55.4% (inactive),65.1% (inactive) and 80.7% (inactive),61.9% (inactive) and 67.7% (inactive),65.5% (inactive) and 56% (inactive)
N/C(=N\N=C\c1ccc2c(c1)OCO2)N/N=C\c1ccc2c(c1)OCO2,103% (inactive) and 93.7% (inactive),88.4% (inactive) and 13% (inactive),113% (inactive) and 135% (inactive),108% (inactive) and 92.1% (inactive),99.4% (inactive) and 84.6% (inactive),112% (inactive),112% (inactive) and 90.7% (inactive),–,–,103% (inactive) and 136% (inactive),113% (inactive),107% (inactive) and 89% (inactive),99.5% (inactive) and 77.3% (inactive),140% (inactive) and 153% (inactive),111% (inactive) and 97.7% (inactive),99% (inactive) and 103% (inactive),121% (inactive) and 85.9% (inactive),95.4% (inactive) and 50.3% (inactive),103% (inactive) and 89.6% (inactive),–
CCN(CC)CCCC(C)Nc1cnc(C(=O)Nc2cc(F)cc3cccnc23)cn1 (stereo unspecified),24.5% (inactive) and -32.9% (active),11.8% (inactive) and 5.33% (active),65.7% (inactive) and -54.3% (active),83.1% (inactive) and -87.9% (active),50.3% (inactive) and -76.1% (active),70% (inactive) and -92.2% (active),0.997% (active) and 17.5% (inactive),33.3% (inactive) and -48.5% (active),–,96.7% (inactive) and 50% (inactive),73.3% (inactive) and 19.2% (inactive),54.5% (inactive) and 1.53% (active),29.1% (inactive) and -91.5% (active),63.7% (inactive) and -48.8% (active),36.6% (inactive) and -2.97% (active),36.7% (inactive) and -38.3% (active),63% (inactive),–,61% (inactive) and -52.7% (active),–
CC(C)(O)Cn1cc(-c2ccc3nc(OC4CC4)ccc3c2)c2c(N)ncnc21,95.3% (inactive) and 73.8% (inactive),74% (inactive) and 44.6% (inactive),40.2% (inactive) and 37.9% (inactive),74.8% (inactive) and 64.3% (inactive),82.1% (inactive) and 50.5% (inactive),84.3% (inactive) and 37.8% (inactive),48.4% (inactive),72.8% (inactive) and 30.4% (inactive),–,87.8% (inactive),85.8% (inactive) and 49.3% (inactive),87.9% (inactive) and 38.6% (inactive),63.7% (inactive) and 19.2% (inactive),74.2% (inactive) and 55.3% (inactive),86.2% (inactive) and 43.1% (inactive),80.9% (inactive) and 70.1% (inactive),–,56.6% (inactive) and 17.4% (inactive),56.8% (inactive) and 48.2% (inactive),67.2% (inactive) and 38% (inactive)
O=C(Oc1cccc(OC(=O)c2ccccc2)c1)c1ccccc1,73% (inactive) and 102% (inactive),79.9% (inactive) and 102% (inactive),97.1% (inactive) and 79.6% (inactive),111% (inactive) and 98.9% (inactive),80.4% (inactive) and 101% (inactive),101% (inactive) and 94.8% (inactive),96.1% (inactive) and 100% (inactive),78.3% (inactive) and 87.9% (inactive),–,93.2% (inactive),102% (inactive) and 104% (inactive),97.8% (inactive) and 99.4% (inactive),50.4% (inactive) and 90.9% (inactive),133% (inactive) and 85.7% (inactive),103% (inactive) and 99.7% (inactive),102% (inactive) and 96.7% (inactive),99.2% (inactive) and 91.2% (inactive),85% (inactive) and 91.3% (inactive),9.09% (active) and 91.8% (inactive),80.4% (inactive) and 107% (inactive)
O=C1c2c(O)cc(O)cc2OC(c2ccc(O)c(O)c2)C1O (stereo unspecified),108% (inactive),110% (inactive),96.1% (inactive),101% (inactive),102% (inactive),104% (inactive),106% (inactive),–,108% (inactive),105% (inactive),119% (inactive),104% (inactive),–,104% (inactive),105% (inactive),118% (inactive),107% (inactive),107% (inactive),96.4% (inactive),97.7% (inactive)
CN1C(=O)C(N=Nc2ccc([N+](=O)[O-])cc2)SC1=S (stereo unspecified),51.7% (inactive) and 50.8% (inactive),64.4% (inactive) and 80.4% (inactive),85.9% (inactive) and 91.5% (inactive),69.4% (inactive) and 81.4% (inactive),62.8% (inactive) and 69.4% (inactive),71.3% (inactive) and 73.7% (inactive),–,41.9% (inactive) and 51.5% (inactive),86.6% (inactive) and 95.9% (inactive),52.2% (inactive) and 60.1% (inactive),117% (inactive) and 82% (inactive),62.4% (inactive) and 69.3% (inactive),37.2% (inactive) and 49.9% (inactive),86.8% (inactive) and 101% (inactive),51.8% (inactive) and 56.5% (inactive),103% (inactive) and 75.3% (inactive),85.5% (inactive) and 89.6% (inactive),76.7% (inactive) and 70.5% (inactive),55.5% (inactive) and 50.8% (inactive),54.5% (inactive) and 40.8% (inactive)
